Measurements as given in PubChem BioAssay (NCATS).
Several values for one entry are separate records, joined by “and”; a condition that tells them apart may be missing. Equal values may be shown once. Inconclusive results are not listed. Activity calls are given as the source filed them. Unless noted, calls follow the shape of the dose curve; as a rule, active = well fitted curve in the direction sought with a large enough effect; inconclusive = small, poorly fitted or top-dose-only effect, or another doubt; inactive = no such curve, though single readings can be large; an effect the other way counts as inactive or inconclusive.

Columns and labels:
[1] = target: Alpha-galactosidase A (Homo sapiens) (UniProt P06280); assay: Counterscreen for Glucocerebrosidase Inhibitors: qHTS Assay for Human alpha-Galactosidase at pH 4.5 (AID 992); also: 0% is about no effect
Chain of Alpha-galactosidase A (Homo sapiens) (P06280 whole entry, looked up): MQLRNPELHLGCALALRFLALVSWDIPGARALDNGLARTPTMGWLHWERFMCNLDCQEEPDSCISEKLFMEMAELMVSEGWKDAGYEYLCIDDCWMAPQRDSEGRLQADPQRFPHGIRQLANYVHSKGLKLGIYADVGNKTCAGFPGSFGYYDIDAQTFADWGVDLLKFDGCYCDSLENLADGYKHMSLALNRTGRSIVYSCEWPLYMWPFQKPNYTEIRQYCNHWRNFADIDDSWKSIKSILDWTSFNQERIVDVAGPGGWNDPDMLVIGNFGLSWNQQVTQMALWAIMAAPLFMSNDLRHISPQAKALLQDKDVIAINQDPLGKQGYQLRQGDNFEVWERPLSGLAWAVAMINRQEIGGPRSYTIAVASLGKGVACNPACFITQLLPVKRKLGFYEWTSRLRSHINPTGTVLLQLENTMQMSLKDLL
Summary of the method: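 Fluorogenic 4-MU alpha-D-galactoside (80 uM) hydrolysis, 2 nM enzyme, pH 4.5 citrate buffer + 0.005% Tween-20; 20 min RT; NaOH/glycine pH 10 stop; Ex365/Em440. Compounds titrated 0.7 nM–77 uM; Hill-equation AC50.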

[2] = target: alpha-glucosidase (Oryza sativa, rice) (UniProt Q653V4); assay: Counterscreen for Glucocerebrosidase Inhibitors: qHTS Assay for Rice alpha-Glucosidase at pH 5.0 (AID 997);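 also: 0% = full activity with enzyme and -100% = basal without enzyme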
Summary of the method: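 Endpoint fluorogenic assay at pH 5.0: compounds (0.7 nM to 77 uM) titrated against 4 nM rice enzyme and 400 uM 4-MU-alpha-glucoside for 20 min at room temperature; NaOH/glycine stop, read ex 365/em 440 nm, Hill-fitted AC50.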

[3] = target: DNA repair nuclease/redox regulator APEX1 (Homo sapiens) (UniProt P27695); assay: qHTS Validation Assay for Inhibitors of the Human Apurinic/apyrimidinic Endonuclease 1 (APE1) (AID 1705; also: potency is read from the fitted curve at half-maximal effect;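 as to activity change, negative = inhibition: TAMRA fluorescence gain over two minutes as APE1 cuts a quenched THF abasic duplex; % is scaled to controls: 0 for no effect and ±100 for the full control effect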)
Chain of DNA repair nuclease/redox regulator APEX1 (Homo sapiens) (P27695 whole entry, looked up): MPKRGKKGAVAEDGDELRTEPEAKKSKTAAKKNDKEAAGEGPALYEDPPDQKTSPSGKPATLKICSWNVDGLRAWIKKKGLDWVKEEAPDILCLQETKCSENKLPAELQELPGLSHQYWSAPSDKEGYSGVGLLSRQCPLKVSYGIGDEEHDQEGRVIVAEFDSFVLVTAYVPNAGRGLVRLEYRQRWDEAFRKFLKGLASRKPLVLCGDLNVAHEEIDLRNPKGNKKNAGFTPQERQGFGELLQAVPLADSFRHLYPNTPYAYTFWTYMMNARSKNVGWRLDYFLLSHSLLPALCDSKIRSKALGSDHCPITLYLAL
Summary of the method: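 qHTS, 1536-well. APE1 + cpd 15 min RT → 50 nM TAMRA/BHQ-2 THF-abasic dsDNA substrate → kinetic fluorescence, 3 reads/60 s; delta(read3−read1) = reaction progress. No-enzyme buffer = negative control.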

[4] = Counterscreen for APE1 Inhibitors: Fluorescent Dye Displacement Validation Assay (AID 1707);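 also: plate controls were ThO with dsDNA and no compound for no effect and ThO without dsDNA for full effect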
Summary of the method: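 Endpoint fluorescence read at 480 nm excitation / 540 nm emission; DNA-binding compounds lower signal by displacing 250 nM Thiazole Orange from 50 nM dsDNA containing a tetrahydrofuran abasic site, Tris-HCl pH7.5 buffer with NaCl and MgCl2.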

[5] = qHTS Assay for Lipid Storage Modulators (AID 1519; calls by dose curve; as to activity change, negative = inhibition: % is scaled to controls: 0 for no effect and ±100 for the full control effect); conditions: Drosophila S3 cells, BODIPY lipid droplet/cell ratio, laser cytometry, cells loaded with oleic acid
Summary of the method: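 Cells seeded at 5,000 per well were treated with compounds over a concentration series and loaded with oleic acid (400 uM, as added). Lipid droplet fluorescence (488 nm excitation, 500-530 nm channel) was read by laser-scanning cytometry and normalized to 20 uM Triacsin C.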

[6] = Cell Viability - LYMP2-006 (AID 978); also: nearly all actives have a fitted effect of over 60% in size; also: potency is read from the fitted curve at half-maximal effect
Summary of the method: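 Cells are seeded at 2500 per well and rested 5 hr at 37 C. Compounds are added across a concentration series for 24 hr at 37 C, after which ATP is quantified by luciferase luminescence.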

[7] = Cell Viability - LYMP2-007 (AID 979);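 also: cells exposed to compound for 24 h before reading; nearly all actives have a fitted effect of over 60% in size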; also: potency is read from the fitted curve at half-maximal effect
Summary of the method: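 Measured via luciferase-based ATP quantitation: lymphoblastoid cells, 24 hr compound exposure at 37 C, AC50 from Hill fits.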

[8] = Cell Viability - LYMP2-016 (AID 984); also: nearly all actives have a fitted effect of over 55% in size; also: potency is read from the fitted curve at half-maximal effect
Summary of the method: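 Cells were seeded at 2500 per well and rested 5 hr before a 24 hr compound exposure at 37 C. Viability was then gauged as cellular ATP by luciferase luminescence, with AC50 values fitted to the Hill equation.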

[9] = Cell Viability - LYMP2-018 (AID 985); also: nearly all actives have a fitted effect of over 50% in size; also: potency is read from the fitted curve at half-maximal effect
Summary of the method: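 In this qHTS viability assay, cells are treated for 24 hr and cellular ATP is quantified by luciferase-based luminescence, with tetraoctylammonium bromide as positive control.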

[10] = Cell Viability - LYMP2-020 (AID 986); also: nearly all actives have a fitted effect of over 55% in size; also: potency is read from the fitted curve at half-maximal effect
Summary of the method: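 Cells at 2500 per well receive a 24 hr compound exposure at 37 C. Viability is measured as ATP-dependent luciferase luminescence, with AC50 modeled from qHTS concentration-response curves.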

[11] = Cell Viability - LYMP2-022 (AID 987); also: nearly all actives have a fitted effect of over 55% in size; also: potency is read from the fitted curve at half-maximal effect
Summary of the method: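 In this qHTS cytotoxicity screen, compound titrations were incubated 24 hr at 37 C with human lymphoblastoid cells in complete medium. Luciferase-based ATP luminescence provided the viability signal.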

[12] = Cell Viability - LYMP2-026 (AID 989); also: nearly all actives have a fitted effect of over 50% in size; also: potency is read from the fitted curve at half-maximal effect
Summary of the method: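 Acute toxicity screen in complete culture medium, with 24 hr compound exposure at 37 C. Viability read as cellular ATP via luciferase reaction, with tetraoctylammonium bromide (6.4pM to 92 uM) as positive control.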

[13] = Cell Viability - LYMP1-002 - Assay at 24 hr (AID 993); also: potency is read from the fitted curve at half-maximal effect
Summary of the method: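 Viability was judged from intracellular ATP using a luciferase read-out, following a 24-hour compound incubation at 37 C of lymphoblastoid cells seeded at 2500 per well. Concentration-response data were fitted to the Hill equation for AC50.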

[14] = Cell Viability - LYMP2-002 (AID 977);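 also: compound exposure lasted 24 h at 37 °C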; also: potency is read from the fitted curve at half-maximal effect
Summary of the method: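 Human lymphoblastoid cells (2500/well) in complete medium were preincubated 5 hr at 37 C, then exposed to compounds for 24 hr at 37 C. Intracellular ATP was read by CellTiter-Glo luminescence; AC50 came from Hill-equation concentration-response fits.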

[15] = Cell Viability - LYMP2-008 (AID 980); also: nearly all actives have a fitted effect of over 60% in size; also: potency is read from the fitted curve at half-maximal effect
Summary of the method: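 Measured: ATP-dependent luminescence, proportional to viable cell number, in human lymphoblastoid cells treated 24 hr with compound in complete culture medium. Values are AC50s from Hill-equation modelling of qHTS titrations.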

[16] = Cell Viability - LYMP2-010 (AID 981); also: nearly all actives have a fitted effect of over 55% in size; also: potency is read from the fitted curve at half-maximal effect
Summary of the method: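 This 24 hr viability screen uses LYMP2-010 lymphoblastoid cells, quantifies ATP via luciferase luminescence, and derives AC50 from Hill fits of qHTS concentration-response data.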

[17] = Cell Viability - LYMP2-012 (AID 982); also: potency is read from the fitted curve at half-maximal effect
[18] = Cell Viability - LYMP2-024 (AID 988); also: nearly all actives have a fitted effect of over 60% in size; also: potency is read from the fitted curve at half-maximal effect
Summary of the method: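 Cells at 2500 per well received compound for 24 hr after a 5 hr settling period. Viability was scored by CellTiter-Glo luminescence, with AC50 from Hill fits.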

[19] = Cell Viability - LYMP1-002 - Assay at 40 hr (AID 994); also: nearly all actives have a fitted effect of over 60% in size; also: potency is read from the fitted curve at half-maximal effect
Summary of the method: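 Concentration-dependent ATP loss after 40 hr treatment at 37 C defined toxicity; AC50 values were obtained by fitting the standard Hill equation.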

[20] = measured here: cell count channel max response
[21] = measured here: lipid channel max response

Cc1c(OCC(F)(F)F)ccnc1CS(=O)c1nc2ccccc2[nH]1 (configuration not stated)
inactive: outcome [1] | outcome [2] | Potency [3] | Potency [4]

O=C1NC(=O)C(c2ccccc2[N+](=O)[O-])=C1Nc1ccc(O)c(Cl)c1
inactive: outcome [1] | outcome [2] | Potency [3] | Potency [4]

CN1CCC(=C2c3ccccc3CCc3sccc32)CC1
-11.4% and -0.631%: max response [5, 20]
-11.1% and 14.8%: max response [5, 21]
inactive: activity change, negative = inhibition ([5]; at 25.7 µM (top of the series)) -0.622% | activity change, negative = inhibition ([5]; at 57.5 µM (top of the series)) 3.6%

Nc1cc(C(Cl)=C(Cl)Cl)c(S(N)(=O)=O)cc1S(N)(=O)=O
6.94% and 7.19%: max response [5, 20]
inactive: activity change, negative = inhibition ([5]; at 25.7 µM (top of the series)) -3.67% | activity change, negative = inhibition ([5]; at 57.5 µM (top of the series)) 2.69%
2.6% and 13.2%: max response [5, 21]

CC(=O)O[C@H]1C(=O)[C@@]2(C)C([C@H](OC(=O)c3ccccc3)[C@]3(O)C[C@H](OC(=O)[C@H](O)[C@@H](NC(=O)c4ccccc4)c4ccccc4)C(C)=C1C3(C)C)[C@]1(OC(C)=O)CO[C@@H]1C[C@@H]2O (some centres not stated)
-13.9%: max response [5, 20]
inactive: activity change, negative = inhibition ([5]; at 57.5 µM (top of the series)) -1.06% | Potency [3] | Potency [4]
-15.5%: max response [5, 21]

CCc1nc(N)nc(N)c1-c1ccc(Cl)cc1
inactive: Potency [6] | Potency [8] | Potency [9] | Potency [10] | Potency [11] | Potency [12] | Potency [13] | activity change, negative = inhibition ([5]; at 25.7 µM (top of the series)) -2.49% | activity change, negative = inhibition ([5]; at 57.5 µM (top of the series)) 9.2%
-6.7% and 7.93%: max response [5, 20]
active: Potency [7] 50.1 µM
-10.2% and 22.1%: max response [5, 21]

NCCCCNCCCN
inactive: outcome [1] | outcome [2] | Potency [3] | Potency [4]

Oc1ccc(-c2nc(-c3ccc(F)cc3)c(-c3ccncc3)[nH]2)cc1
inactive: outcome [1] | outcome [2] | Potency [3] | Potency [4]

CCN(CC)C(=S)SSC(=S)N(CC)CC
-17%: max response [5, 21]
inactive: outcome [1] | outcome [2] | activity change, negative = inhibition ([5]; at 25.7 µM (top of the series)) -3.33% | Potency [3] | Potency [4]
-15.7%: max response [5, 20]

NNc1nncc2ccccc12
inactive: outcome [1] | outcome [2] | Potency [3] | Potency [4]

COc1ccccc1N1CCN(CCN(C(=O)C2CCCCC2)c2ccccn2)CC1
inactive: outcome [1] | outcome [2] | Potency [3] | Potency [4]

O=c1ccc2ccc(O)c(O)c2o1
inactive: outcome [1] | outcome [2] | Potency [4]
active: Potency [3] 17.8 µM

CS(=O)(=O)OCCCCOS(C)(=O)=O
inactive: Potency [14] | Potency [6] | Potency [7] | Potency [15] | Potency [16] | Potency [17] | Potency [8] | Potency [9] | Potency [10] | Potency [11] | Potency [18] | Potency [12] | Potency [13] | Potency [19] | activity change, negative = inhibition ([5]; at 57.5 µM (top of the series)) 1.02%
11.4%: max response [5, 21]
2.98%: max response [5, 20]

Cc1ccc(C)c(OCCCC(C)(C)C(=O)O)c1
inactive: Potency [14] | Potency [6] | Potency [7] | Potency [15] | Potency [16] | Potency [17] | Potency [8] | Potency [9] | Potency [10] | Potency [11] | Potency [18] | Potency [12] | Potency [13] | Potency [19] | activity change, negative = inhibition ([5]; at 25.7 µM (top of the series)) 0.467%
8.2%: max response [5, 21]
10.3%: max response [5, 20]

CN(C)c1ccc2nc3ccc(=[N+](C)C)cc-3sc2c1
active: Potency [14] 3.16 µM | Potency [6] 5.01 µM | Potency [7] 7.94 µM | Potency [15] 3.16 µM | Potency [16] 6.31 µM | Potency [17] 6.31 µM | Potency [8] 3.98 µM | Potency [9] 7.94 µM | Potency [10] 7.94 µM | Potency [11] 6.31 µM | Potency [18] 6.31 µM | Potency [12] 7.94 µM | Potency [13] 10 µM | Potency [19] 7.94 µM

O=c1c(O)c(-c2ccc(O)cc2O)oc2cc(O)cc(O)c12
inactive: outcome [1] | outcome [2] | Potency [4]
active: Potency [3] 5.01 µM
